From PubChem BioAssay AID624330 (Southern Research Specialized Biocontainment Screening …, 2012) come the findings set out here.

Structures are written as SMILES. Among all 340,000 compounds or so, about 2,100 (0.62%) were called active.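 Rule for the calls: active = first-screen hits whose inhibition reached a set limit at any dose in the follow-up dose series; inconclusive = inhibition above the set first-screen limit but never retested; inactive = the rest.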 Not all results are given here. Results with a measured potency or affinity are listed apart.

Rac GTPase-activating protein 1 (Homo sapiens), sequence (Q9H0H5 whole entry, looked up): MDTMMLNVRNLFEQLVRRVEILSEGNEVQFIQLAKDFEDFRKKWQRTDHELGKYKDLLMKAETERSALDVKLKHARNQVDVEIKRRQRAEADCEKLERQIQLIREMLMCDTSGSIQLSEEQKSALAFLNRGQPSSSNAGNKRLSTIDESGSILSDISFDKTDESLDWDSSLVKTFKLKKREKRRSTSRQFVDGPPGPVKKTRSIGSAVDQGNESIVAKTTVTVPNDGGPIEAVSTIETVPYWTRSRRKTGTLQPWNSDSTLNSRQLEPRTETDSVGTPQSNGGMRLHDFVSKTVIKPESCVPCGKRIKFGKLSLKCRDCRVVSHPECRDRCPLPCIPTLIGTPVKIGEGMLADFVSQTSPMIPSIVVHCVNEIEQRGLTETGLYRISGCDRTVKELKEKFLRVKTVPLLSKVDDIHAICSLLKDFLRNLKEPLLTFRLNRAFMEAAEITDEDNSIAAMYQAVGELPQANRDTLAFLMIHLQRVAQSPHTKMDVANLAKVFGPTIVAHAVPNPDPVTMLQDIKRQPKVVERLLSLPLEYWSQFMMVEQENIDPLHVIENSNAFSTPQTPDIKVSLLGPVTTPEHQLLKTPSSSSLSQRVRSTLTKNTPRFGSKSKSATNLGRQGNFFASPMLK

This experiment has as its target Rac GTPase-activating protein 1 (Homo sapiens) (UniProt Q9H0H5). The experiment is described as follows: MgcRacGAP GTPase-activating activity inhibitors, confirmation, biochemical, ADP Hunter fluorescence, primary and confirmatory (AID 624330).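 Note: fluorescence reports GDP produced by GAP-driven GTP hydrolysis.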 Particulars: MgcRacGAP-stimulated Rac1 GTP hydrolysis, at 30 µM, stronger effect = higher value, GST-tagged Rac1 F28L mutant substrate.
For `CCCc1nc(NC(=O)c2ccccc2)nc(NC(=O)c2ccccc2)n1`, the inhibition is 3.82% (inactive).
As to `Cc1nc(-c2ccccc2)cc(-c2ccccc2)n1`, the inhibition was 12.4% (inactive).
Next, `CN1CCN(/N=C/c2ccc(Cl)c(Cl)c2)CC1`: -7.71% (inactive); `Cc1ccc(-c2nc3sc4c(c3c(=O)n2N)CC(C)(C)OC4)cc1`: 3.06% (inactive); `CCO[C@H]1OC(C(=O)NC2CC2)=C[C@@H](c2ccc3c(c2)OCO3)[C@@H]1CCCO`: 6.42% (inactive).
Next, `CCCCc1ccc(/C=C2\C(=O)ON=C2c2ccccc2)s1`: 2.22% (inactive); `CSc1nc2sc3c(c2c(=O)n1C)CCC3`: 15.1% (inactive).
For `O=C(O)c1ccccc1C(=O)Nc1ccc(Nc2ccc([N+](=O)[O-])cc2[N+](=O)[O-])cc1`, the inhibition was 15.6% (inactive).
Next, `COc1ccccc1N1C(=O)C2C3CC(c4ccccc4)C(C3)C2C1=O` (configuration not stated): 7.95% (inactive); `O=C(O)CCNS(=O)(=O)c1ccc2c(c1)OCCCO2`: 9.26% (inactive).
As for `Cc1ccc(Cl)c(NC(=O)CN2C(=O)C(C)N(c3ccc(F)cc3)C2=O)c1Cl` (configuration not stated), the inhibition is 15.2% (inactive).
Turning to `Cc1ccc(N2CC(C(=O)Nc3ccc4c(c3)OCCO4)CC2=O)cc1C` (configuration not stated), the inhibition is 10.2% (inactive).
As to `Cc1ccc(N2CC(C(=O)Nc3ccc(N4CCOCC4)cc3)CC2=O)cc1C` (configuration not stated), the inhibition is 1.23% (inactive).
In the case of `CC1CCc2sc(C(=O)NC3CCN(Cc4ccccc4)CC3)cc2C1` (configuration not stated) it was 3.25% (inactive); in that of `CSc1nsc(/C=C/Nc2ccc(Cl)cc2)c1C#N`, 6.16% (inactive); in that of `Cc1nsc(Nc2ccc([N+](=O)[O-])cc2)c1C#N`, 2.18% (inactive).
Next, `N#Cc1c(Nc2ccccc2)sc(C(=O)c2ccccc2)c1N`: -10.7% (inactive); `Cc1nsc(Nc2ccccc2)c1C#N`: 4.71% (inactive).
As for `Cn1ncc2c(Nc3cc(Cl)cc(Cl)c3)ncnc21`, the inhibition is 11.1% (inactive).
As to `CN(CC(=O)Nc1ccccc1Cl)C(=O)COC(=O)c1ccccc1[N+](=O)[O-]`, the inhibition was 11.2% (inactive).
With `Cc1cccc(CCN2CCN=C2Nc2ccccc2)c1`, the inhibition is 10.2% (inactive).
Consider `CCNS(=O)(=O)c1ccc(NC(=O)c2cccnc2)cc1`, for which the inhibition was -7.35% (inactive).
Next, `COc1ccc(/C=N/NC(=O)c2cc(C3CC3)[nH]n2)cc1OC`: 7.5% (inactive).
Next, `CCOc1cc(/C=N/NC(=O)C2CCCC2)ccc1OC(C)C`: 7.91% (inactive); `CCOc1ccc(/C=N/NC(=O)C2CC2)cc1OC`: 4.39% (inactive); `CCOc1cccc(/C=N/NC(=O)c2cc(C3CC3)[nH]n2)c1O`: 9.09% (inactive).
In the case of `C=CCOc1ccc(/C=N/NC(=O)C2CCCC2)cc1OCC` it was 7.59% (inactive); in that of `Cn1cc(C(=O)N/N=C/c2cccc(O)c2)ccc1=O`, 7.64% (inactive).
For the compound `COc1ccc(/C=N/NC(=O)c2ccc(=O)n(C)c2)cc1OC`, the inhibition is 11.2% (inactive).
In the case of `COc1cc(/C=N/NC(=O)C2CCN(CC(O)COCc3ccccc3)CC2)cc(OC)c1OC` (configuration not stated) it was -0.29% (inactive).
Next, `COc1cc(/C=N/NC(=O)c2ccc(NC(=O)C3CC3)cc2)ccc1OC(C)=O`: 7.67% (inactive).
With `COc1cc(/C=N/NC(=O)c2ccc(NC(=O)C3CCCCC3)cc2)ccc1O`, the inhibition was 8.05% (inactive).
In the case of `CCn1cc(/C=C(\NC(=O)c2ccccc2)C(=O)NCCCN2CCOCC2)c2ccccc21` it was 13% (inactive); in that of `COc1ccc(/[N+]([O-])=C/c2ccco2)cc1`, 9.73% (inactive); in that of `CC(C)CNC(=O)NC(=O)COC(=O)c1cc(F)cc(F)c1`, 2.44% (inactive).
In the case of `CCn1c(SCC(=O)N/N=C/c2ccc(O)c(OC)c2)nc2ccccc21` it was 12% (inactive).
In the case of `C/C(=N\NC(=O)CSc1nc2ccccc2o1)c1cccc(O)c1` it was 10.7% (inactive).
Consider `C/C(=N/NC(=O)CSc1nc2ccccc2n1C)c1ccco1`, for which the inhibition was 7.14% (inactive).
Regarding `CC(=NNC(=O)CSc1nc2ccccc2o1)c1ccco1`, the inhibition is 3.04% (inactive).
For `C/C(=N/NC(=O)CSc1nc2ccccc2n1C)c1ccncc1`, the inhibition was 8.72% (inactive).
For `COc1cc(/C=N/NC(=O)CSc2nc3ccccc3n2C)cc(OC)c1OC`, the inhibition is -9.37% (inactive).
Take `COc1ccccc1C(=O)NC(CCSC)C(=O)NCC(c1ccco1)N(C)C` (configuration not stated): the inhibition was 10.1% (inactive).
Regarding `O=C(O)c1ccc(N2CCS(=O)(=O)CC2)cc1`, the inhibition is 2.19% (inactive).
Next, `CON(C)c1nc(NCC(C)C)nc(OCC#N)n1`: -6.48% (inactive); `CCn1c(=O)c2cc(C(=O)N3CCN(C)CC3)sc2c2ccccc21`: 7.75% (inactive).
In the case of `COc1ccc(NC(=O)CC2S/C(=N\c3nccs3)N(C)C2=O)cc1` (configuration not stated) it was 13.7% (inactive).
In the case of `COc1cc2nncc(SC)c2cc1OC` it was 8.55% (inactive).
For `CCCn1c(SCC(=O)N(CC)c2c(N)n(Cc3ccccc3)c(=O)[nH]c2=O)nnc1-c1ccncc1`, the inhibition is -0.81% (inactive).
Next, `COc1ccc(OCCCC(=O)NCCc2ccc(OC)c(OC)c2)cc1`: 5.19% (inactive); `O=C(CNCc1cccnc1)Nc1cc(C(F)(F)F)ccc1N1CCOCC1`: 28.2% (inactive); `CCC(=O)Nc1cc(C(F)(F)F)ccc1N1CCOCC1`: -1.84% (inactive).
Next, `O=C(c1cc(Br)c[nH]1)N1CCSCC1`: 9.76% (inactive); `COc1ccc(CN2CCN(C3CCOCC3)CC2CCO)c(C)c1C` (configuration not stated): 13% (inactive); `COc1cc(C2=NOC(C(=O)N3CCOCC3)C2)cc(OC)c1OC` (configuration not stated): 7.04% (inactive).
Next, `OCCN1CCN(C(=S)Nc2cccc(C(F)(F)F)c2)CC1`: 24% (inactive).
For `OCCN1CCN(CCCN2c3ccccc3Sc3ccc(C(F)(F)F)cc32)CC1`, the inhibition is 3.74% (inactive).
In the case of `C[C@@H]1CN([C@@H](C)CO)C(=O)c2cc(Br)cnc2O[C@H]1CN(C)C(=O)CCN1CCCCC1` it was 14.8% (inactive); in that of `S=C(N/N=C/c1ccc(Cl)cc1)N1CCOCC1`, 0.9% (inactive); in that of `O=S(=O)(c1ccc(Cl)c(NC(=S)N/N=C/c2c(F)cccc2F)c1)N1CCOCC1`, 9.48% (inactive).
For the compound `Cc1ccc(/C=N/NC(=S)N2CCOCC2)cc1`, the inhibition was 4.05% (inactive).
Next, `O=[N+]([O-])c1cc(Cl)cc(/C=N/NC(=S)Nc2cc(S(=O)(=O)N3CCOCC3)ccc2Cl)c1O`: 10% (inactive).
In the case of `N#Cc1ccccc1NS(=O)(=O)c1cc2c3c(c1)CCC(=O)N3CCC2` it was -1.72% (inactive).
